Measured values reported in PubChem BioAssay (NCI).
The panel holds about 79,000 compounds, 15% with a hit somewhere; the sample as a whole holds those more often. The source made the active and inactive calls. No stated cut-off is given here; in the data, active means growth inhibition above about 70%; inactive means the rest.

Experiments:
[1] = NCI Yeast Anticancer Drug Screen. Data for the mec2-1 strain (AID 157); conditions: S. cerevisiae mec2-1 strain, active compounds read high
Outline: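 Mutant yeast (mec2-1) grown with compound; growth inhibition relative to vehicle control reported.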

[2] = NCI Yeast Anticancer Drug Screen. Data for the rad14 strain (AID 159);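 further: 0% = growth of vehicle-treated control cultures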; conditions: S. cerevisiae rad14 strain growth inhibition, active compounds read high
Outline: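 Here, inhibition of yeast growth was measured after compound exposure, using a strain with a genetic defect in DNA damage repair and vehicle-treated cultures as the reference.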

[3] = NCI Yeast Anticancer Drug Screen. Data for the CLN2oe strain (AID 163);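 further: 0% = growth of vehicle-only control cultures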; conditions: S. cerevisiae CLN2oe strain, active compounds read high
Outline: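 Compounds are applied to yeast harbouring a defined cell-cycle control change; reduced growth compared with vehicle-treated controls gives the value.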

[4] = NCI Yeast Anticancer Drug Screen. Data for the cln2 rad14 strain (AID 165);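 further: 0% = growth equal to vehicle treated cultures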; conditions: S. cerevisiae cln2 rad14 strain, active compounds read high
Outline: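 Readout is yeast growth inhibition versus vehicle-treated controls, using a strain with cln2 and rad14 alterations exposed to compound.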

[5] = NCI Yeast Anticancer Drug Screen. Data for the bub3 strain (AID 167); conditions: S. cerevisiae bub3 mutant strain, active compounds read high
Outline: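 Whole-cell yeast assay. The mutant strain was incubated with compounds, and growth inhibition was determined by comparison with vehicle-treated cells.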

[6] = NCI Yeast Anticancer Drug Screen. Data for the wt2 strain (AID 169);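 further: 0% = growth of vehicle-treated yeast cultures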; conditions: S. cerevisiae wt2 strain growth inhibition, active compounds read high
Outline: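 Against vehicle-treated controls, the growth of yeast exposed to each compound was compared, and the inhibition was recorded.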

[7] = NCI Yeast Anticancer Drug Screen. Data for the mlh1 strain (AID 171);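 further: 0% = growth of vehicle-treated control cultures of the same strain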; conditions: S. cerevisiae mlh1 strain growth inhibition, active compounds read high
Outline: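 Measured: yeast growth. Reference: vehicle-treated controls. Organism: strain with a defined alteration affecting DNA damage repair or cell cycle control, treated with compound.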

[8] = NCI Yeast Anticancer Drug Screen. Data for the sgs1 strain (AID 173);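 further: 0% = growth of vehicle-only control cultures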; conditions: S. cerevisiae sgs1 mutant, active compounds read high
Outline: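 Each compound was added to cultures of the altered yeast strain. Growth was recorded, and inhibition was derived by comparison with vehicle controls.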

[9] = NCI Yeast Anticancer Drug Screen. Data for the mlh1 rad18 strain (AID 175); conditions: S. cerevisiae mlh1 rad18 strain growth inhibition, active compounds read high
Outline: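 Genetically defined yeast (DNA repair-deficient) exposed to compounds; growth inhibition determined relative to vehicle.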

[10] = NCI Yeast Anticancer Drug Screen. Data for the rad18 strain (AID 177); conditions: S. cerevisiae rad18 mutant growth inhibition, active compounds read high
Outline: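 Vehicle-treated cultures served as the baseline for scoring compound-induced growth inhibition in DNA-repair-mutant yeast.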

[11] = NCI Yeast Anticancer Drug Screen. Data for the rad52 strain (AID 147);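 further: 0% = growth of vehicle-treated control cultures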; conditions: S. cerevisiae rad52 mutant growth inhibition, active compounds read high
Outline: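 The repair-mutant yeast strain was incubated with compounds, then growth was read and inhibition derived relative to vehicle.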

[12] = NCI Yeast Anticancer Drug Screen. Data for the wt1 strain (AID 149);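 further: 0% = growth of vehicle-treated wt1 cultures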; conditions: S. cerevisiae wt1 strain (SPY 50644) growth inhibition, active compounds read high
Outline: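 Measured: growth of wt1 yeast under compound versus vehicle treatment, reported as inhibition.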

[13] = NCI Yeast Anticancer Drug Screen. Data for the rad50EPP+ strain (AID 151);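 further: 0% = growth of vehicle-treated control cultures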; conditions: S. cerevisiae rad50 mutant strain, active compounds read high
Outline: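 Vehicle-normalised growth inhibition; rad50EPP+ yeast strain, altered in DNA damage repair, compound-treated.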

[14] = NCI Yeast Anticancer Drug Screen. Data for the mgt1 strain (AID 153); conditions: S. cerevisiae mgt1 mutant growth inhibition, active compounds read high
Outline: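 Vehicle-normalized growth inhibition is determined in mgt1 yeast, a strain selected for a defined alteration in DNA repair or cell cycle control.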

[15] = NCI Yeast Anticancer Drug Screen. Data for the rad50 strain (AID 155);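 further: 0% = growth of vehicle-only cultures of the same strain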; conditions: S. cerevisiae rad50 strain growth inhibition, active compounds read high
Outline: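 Growth of the mutant yeast was measured after compound exposure and referenced to vehicle-treated cultures.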

[16] = NCI Yeast Anticancer Drug Screen. Data for the sgs1 mgt1 strain (AID 161);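 further: 0% = growth of cultures given vehicle only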; conditions: S. cerevisiae sgs1 mgt1 strain, active compounds read high
Outline: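 Percent growth inhibition was derived by comparing compound-exposed mutant yeast with vehicle-exposed cultures. The strain carries alterations in DNA damage repair.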

[17] = at 5.0 µM (retest, dose inferred, filed as 0.5)
[18] = at 50.0 µM (retest, dose inferred, filed as 5.0)

Measured: growth inhibition

NC(=S)N1N=C2c3ccccc3CC[C@@H]2[C@@H]1c1ccccc1
inactive: [1]; [17] -16% | [1]; at 11.0 µM -3% | [1]; at 33.0 µM 13% | [1]; at 50.0 µM 64.4% | [2]; at 1.2 µM -36% | [2]; at 3.7 µM -33% | [2]; at 11.0 µM -25% | [2]; at 33.0 µM 2% | [3]; at 1.2 µM -28% | [3]; at 3.7 µM -27% | [3]; at 11.0 µM -25% | [3]; at 33.0 µM -10% | [4]; [17] -4% | [4]; [18] 55% | [4]; at 50.0 µM 67.2% | [5]; at 1.2 µM -4% | [5]; at 3.7 µM 11% | [5]; [17] 27% | [5]; at 11.0 µM -4% | [5]; at 33.0 µM 34% | [6]; at 1.2 µM -17% | [6]; at 3.7 µM -5% | [6]; at 11.0 µM -2% | [6]; at 33.0 µM 25% | [7]; at 1.2 µM -31% | [7]; at 3.7 µM -25% | [7]; at 11.0 µM -8% | [7]; at 33.0 µM 23% | [8]; at 1.2 µM 6% | [8]; at 3.7 µM 13% | [8]; at 11.0 µM 27% | [8]; at 33.0 µM 68% | [9]; [17] -15% | [10]; at 1.2 µM -25% | [10]; at 3.7 µM -21% | [10]; at 11.0 µM -11% | [10]; at 33.0 µM 14% | [10]; at 100.0 µM 66%
active: [1]; [18] 77% | [1]; at 100.0 µM 73% | [2]; at 100.0 µM 84% | [3]; at 100.0 µM 73% | [5]; [18] 86% | [5]; at 50.0 µM 77.1% | [5]; at 100.0 µM 90% | [6]; at 100.0 µM 86% | [7]; at 100.0 µM 88% | [8]; at 100.0 µM 89% | [9]; [18] 81% | [9]; at 50.0 µM 74.5%

CCN1CCC(O)(c2ccc(Oc3ccc(Cl)cc3)cc2)C(C(=O)c2ccc(Oc3ccc(Cl)cc3)cc2)C1 (stereo not drawn)
inactive: [11]; at 1.2 µM -10% | [11]; at 3.7 µM -14% | [11]; at 11.0 µM -16% | [11]; at 33.0 µM -6% | [11]; at 100.0 µM 12% | [12]; at 1.2 µM -51% | [12]; at 3.7 µM -27% | [12]; at 11.0 µM -44% | [12]; at 33.0 µM -46% | [12]; at 100.0 µM -8% | [13]; at 1.2 µM -7% | [13]; at 3.7 µM 0% | [13]; at 11.0 µM 4% | [13]; at 33.0 µM -2% | [13]; at 100.0 µM 7% | [14]; at 1.2 µM 30% | [14]; at 3.7 µM 64% | [14]; at 11.0 µM 42% | [14]; at 33.0 µM 47% | [14]; at 100.0 µM 59% | [15]; at 1.2 µM -20% | [15]; at 3.7 µM -7% | [15]; [17] 51% | [15]; at 11.0 µM -8% | [15]; at 33.0 µM -30% | [15]; [18] 7% | [15]; at 100.0 µM -6% | [1]; at 1.2 µM 0% | [1]; at 3.7 µM 28% | [1]; [17] 68% | [1]; at 11.0 µM 26% | [1]; at 33.0 µM 1% | [1]; [18] -2% | [1]; at 100.0 µM 8% | [3]; at 1.2 µM 28% | [3]; at 3.7 µM 44% | [3]; at 11.0 µM 35% | [3]; at 33.0 µM 33% | [3]; at 100.0 µM 16% | [4]; [17] 23% | [5]; at 1.2 µM 22% | [5]; at 3.7 µM 39% | [5]; at 11.0 µM 50% | [5]; at 33.0 µM 39% | [5]; at 100.0 µM 51% | [6]; at 1.2 µM -21% | [6]; at 3.7 µM 35% | [6]; at 11.0 µM 5% | [6]; at 33.0 µM -13% | [6]; at 100.0 µM 23% | [7]; at 1.2 µM -1% | [7]; at 3.7 µM -4% | [7]; at 11.0 µM -8% | [7]; at 33.0 µM -4% | [7]; at 100.0 µM 0% | [8]; at 1.2 µM -27% | [8]; at 3.7 µM 63% | [8]; at 11.0 µM 20% | [8]; at 33.0 µM 11% | [8]; at 100.0 µM 33% | [9]; [18] 18% | [10]; at 1.2 µM -6% | [10]; at 3.7 µM 20% | [10]; at 11.0 µM -1% | [10]; at 33.0 µM -4% | [10]; at 100.0 µM 7%
active: [15]; at 50.0 µM 83% | [1]; at 50.0 µM 93.2% | [16]; [17] 97% | [16]; [18] 98% | [16]; at 50.0 µM 89.2% | [4]; [18] 98% | [4]; at 50.0 µM 87.5% | [5]; [17] 87% | [5]; [18] 98% | [5]; at 50.0 µM 90.2% | [9]; [17] 82% | [9]; at 50.0 µM 90.5%
